{"source": "the supplement of paper PMC11624193", "about": "“Coupling cellular drug-target engagement to downstream pharmacology with CeTEAM” (Nature Communications, 2024)", "note": "Structures can show the parent of a compound that is named as a salt. ± gives the standard deviation of the averaged measurements.", "data": [{"target": "PARP1 L713F-nLuc biosensor (HCT116) (UniProt P09874)", "sequence (P09874 whole entry L713F, looked up)": "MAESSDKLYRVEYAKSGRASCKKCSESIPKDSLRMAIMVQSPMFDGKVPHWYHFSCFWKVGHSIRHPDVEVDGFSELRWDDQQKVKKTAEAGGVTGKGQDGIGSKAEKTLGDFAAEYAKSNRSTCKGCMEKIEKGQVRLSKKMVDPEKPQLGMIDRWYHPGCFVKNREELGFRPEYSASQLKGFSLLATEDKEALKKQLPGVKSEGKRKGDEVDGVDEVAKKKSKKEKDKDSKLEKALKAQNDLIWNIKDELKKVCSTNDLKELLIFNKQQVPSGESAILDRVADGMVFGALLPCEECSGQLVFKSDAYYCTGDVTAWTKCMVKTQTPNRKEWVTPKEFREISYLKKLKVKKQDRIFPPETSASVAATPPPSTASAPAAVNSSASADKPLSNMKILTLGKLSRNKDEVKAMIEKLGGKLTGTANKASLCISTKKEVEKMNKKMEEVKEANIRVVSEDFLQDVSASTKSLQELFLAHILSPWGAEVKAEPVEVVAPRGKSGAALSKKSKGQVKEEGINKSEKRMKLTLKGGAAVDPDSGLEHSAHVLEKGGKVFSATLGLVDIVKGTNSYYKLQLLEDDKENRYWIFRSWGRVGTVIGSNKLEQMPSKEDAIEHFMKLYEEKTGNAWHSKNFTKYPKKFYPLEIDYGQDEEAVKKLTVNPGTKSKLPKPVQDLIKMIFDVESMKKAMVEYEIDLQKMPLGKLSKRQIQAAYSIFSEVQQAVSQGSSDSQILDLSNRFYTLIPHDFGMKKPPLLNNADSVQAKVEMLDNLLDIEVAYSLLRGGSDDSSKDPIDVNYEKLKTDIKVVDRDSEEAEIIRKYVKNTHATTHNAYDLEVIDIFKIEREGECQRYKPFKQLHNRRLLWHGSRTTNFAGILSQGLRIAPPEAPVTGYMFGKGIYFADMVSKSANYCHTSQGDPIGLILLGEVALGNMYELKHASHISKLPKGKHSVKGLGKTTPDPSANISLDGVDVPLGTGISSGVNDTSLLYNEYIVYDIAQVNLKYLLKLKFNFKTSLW", "assay": "PARP1 L713F-nLuc/akaLuc ratio relative to DMSO control (biosensor stabilization) (fold change); higher = more PARP1 biosensor stabilization (target engagement / stabilizer), active = hit call of the paper", "conditions": "stock concentration (mM; final µM = stock mM x 1): 10; 24 h;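 active = log2 fold change beyond 2 SD from the library mean after excluding viability outliers; inactive = within 2 SD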", "values": [{"smiles": "CC(C)(O)[C@H]1CC[C@H](Nc2ccc3ncc(-c4cccc(C(F)(F)F)c4)n3n2)CC1", "PARP1 L713F-nLuc/akaLuc ratio": "0.732 (inactive)"}, {"smiles": "Cc1ccc(C(=O)Nc2ccc(Oc3cc4cnn(C)c4cc3-c3cn[nH]c3)c(F)c2)c(=O)n1-c1ccc(F)cc1", "PARP1 L713F-nLuc/akaLuc ratio": "1.52 (inactive)"}, {"smiles": "O=C1/C(=C/c2ccc(O)c(Br)c2)CCC/C1=C\\c1ccc(O)c(Br)c1", "note": "[Histone Acetyltransferase Inhibitor II]", "PARP1 L713F-nLuc/akaLuc ratio": "2.06 (inactive)"}, {"smiles": "O=C1CCC(N2C(=O)c3ccccc3C2=O)C(=O)N1", "note": "(stereo unspecified) [Thalidomide]", "PARP1 L713F-nLuc/akaLuc ratio": "0.757 (inactive)"}, {"smiles": "CC(C)(O)CC(=O)NCCn1ccc2ncnc(Nc3ccc(Oc4cccc(C(F)(F)F)c4)c(Cl)c3)c21", "PARP1 L713F-nLuc/akaLuc ratio": "0.662 (inactive)"}, {"smiles": "Cc1cc(CN2CCN(c3c(Br)cnc4nc(-c5ccc(N6CCN(C)CC6)cc5)[nH]c34)CC2)no1", "PARP1 L713F-nLuc/akaLuc ratio": "1.37 (inactive)"}, {"smiles": "Cc1cc(Nc2cc3ncccc3c(N[C@@H]3C[C@H]4CC[C@@H](C3)N4CCC#N)n2)n[nH]1", "note": "[Izencitinib]", "PARP1 L713F-nLuc/akaLuc ratio": "0.804 (inactive)"}, {"smiles": "Cn1cnc2c(F)c(Nc3ccc(Br)cc3F)c(C(=O)NOCCO)cc21", "PARP1 L713F-nLuc/akaLuc ratio": "0.546 (inactive)"}, {"smiles": "Nc1[nH]c(=O)nc2c1ncn2[C@@H]1O[C@H](CO)[C@@H](O)[C@H]1O", "note": "[Crotonoside]", "PARP1 L713F-nLuc/akaLuc ratio": "0.835 (inactive)"}, {"smiles": "Cc1ccc(Oc2nc3cc(-c4ccc5c(ccn5C)c4)c(Cl)cc3[nH]2)cc1C(=O)O", "PARP1 L713F-nLuc/akaLuc ratio": "0.541 (inactive)"}, {"smiles": "CCCCCOC(=O)Nc1nc(=O)n([C@@H]2O[C@H](C)[C@@H](O)[C@H]2O)cc1F", "note": "[Capecitabine]", "PARP1 L713F-nLuc/akaLuc ratio": "0.759 (inactive)"}, {"smiles": "CN(C)CCCn1cc(C2=C(c3c[nH]c4ccccc34)C(=O)NC2=O)c2ccccc21", "note": "[Bisindolylmaleimide I]", "PARP1 L713F-nLuc/akaLuc ratio": "26.8 (active)"}, {"smiles": "O=C(O)CC1CC(c2ccccc2)=NO1", "note": "(stereo unspecified)", "PARP1 L713F-nLuc/akaLuc ratio": "1.72 (inactive)"}, {"smiles": "Nc1ncn([C@@H]2O[C@H](CO)[C@@H](O)[C@H]2O)c(=O)n1", "note": "[5-Azacytidine]", "PARP1 L713F-nLuc/akaLuc ratio": "2.35 (inactive)"}, {"smiles": "CCCCCCCCc1ccc(CCC(N)(CO)CO)cc1", "note": "[Fingolimod (FTY720) HCl]", "PARP1 L713F-nLuc/akaLuc ratio": "0.577 (inactive)"}, {"smiles": "CCN(CC)Cc1cc(Nc2ccnc3cc(Cl)ccc23)ccc1O", "note": "[Amodiaquine (dihydrochloride dihydrate)]", "PARP1 L713F-nLuc/akaLuc ratio": "0.819 (inactive)"}, {"smiles": "CNCCN1CCC(OCc2ccccc2)CC1", "PARP1 L713F-nLuc/akaLuc ratio": "0.908 (inactive)"}, {"smiles": "CN(C)C(=N)NC(=N)N", "note": "[Metformin HCl]", "PARP1 L713F-nLuc/akaLuc ratio": "0.701 (inactive)"}, {"smiles": "O[C@@H]1CO[C@H]2[C@@H]1OC[C@H]2Oc1nc2nc(-c3ccc(-c4ccccc4)cc3)c(Cl)cc2[nH]1", "PARP1 L713F-nLuc/akaLuc ratio": "0.439 (inactive)"}, {"smiles": "O=c1[nH]ccc2c(O)cccc12", "note": "[1,5-Isoquinolinediol]", "PARP1 L713F-nLuc/akaLuc ratio": "2.7 (active)"}, {"smiles": "N=C(NC(=N)N1CCCC1)Nc1ccc(OC(F)(F)F)cc1", "PARP1 L713F-nLuc/akaLuc ratio": "1.01 (inactive)"}, {"smiles": "O=c1cc(O)cc(/C=C/c2ccc(O)c(O)c2)o1", "note": "[Hispidin]", "PARP1 L713F-nLuc/akaLuc ratio": "1.19 (inactive)"}, {"smiles": "O=C(Nc1c[nH]nc1-c1nc2ccc(CN3CCOCC3)cc2[nH]1)NC1CC1", "PARP1 L713F-nLuc/akaLuc ratio": "2.07 ± 0.91"}, {"smiles": "C=CC(=O)Nc1cc(Nc2nccc(-c3cn(C)c4ccccc34)n2)c(OC)cc1N(C)CCN(C)C", "note": "[Osimertinib (AZD9291)]", "PARP1 L713F-nLuc/akaLuc ratio": "0.371 (inactive)"}, {"smiles": "CC(C)(C#N)c1cc(Cn2cncn2)cc(C(C)(C)C#N)c1", "note": "[Anastrozole]", "PARP1 L713F-nLuc/akaLuc ratio": "0.888 (inactive)"}, {"smiles": "CC[C@H](C)C(=O)O[C@H]1C[C@@H](C)C=C2C=C[C@H](C)[C@H](CC[C@@H]3C[C@@H](O)CC(=O)O3)[C@H]21", "note": "[Lovastatin]", "PARP1 L713F-nLuc/akaLuc ratio": "0.643 (inactive)"}]}]}
